We go through 40 compounds from PubChem BioAssay (NCATS).

Unmarked numbers belong to inactive results. No rule for the calls is given here.
Potency is read from the fitted curve at half-maximal effect.

This assay relates to HIV-1 nucleocapsid protein NCp7 (binding to TG oligonucleotide). Description: HIV Nucleocapsid (AID 346).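 Also: potency is for inhibitors that block NC binding and lower polarization.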 To be noted: HIV-1 NC / fluorescein-TGTGTGTG probe, fluorescence polarization. Put shortly:
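10 nM TG4xF probe with 100 nM nucleocapsid protein in high-salt Hepes pH 7.5 (250mM NaCl) containing 1uM ZnCl2 and reducing agents. Compound inhibition of binding was read as fluorescein polarization after 1 hr at room temperature.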
(Fluorescence polarisation rises when a labelled molecule tumbles more slowly, as on binding a larger partner.)
On to `CC(=O)N1CCC2(CCCN(C(=O)Nc3cccc(F)c3)C2)CC1`, for which the Potency is > 20 µM. To `O=C(c1cnccn1)N1CCC2(CC1)CN(Cc1nccs1)C2` belongs > 20 µM. The figure for `CC(C)CN1CCCC2(CCN(C(=O)c3cccn3C)CC2)C1` is > 20 µM. The figure for `COc1ccccc1CNc1ccnc(-c2ccc(N(C)C)cc2)n1` is > 20 µM; for `Cc1cnc(CNc2cc(-c3ccc4c(c3)OCO4)ncn2)cn1` it is > 20 µM.

For the compound `O=c1c(-c2ccc(F)c(F)c2)nc2cncnc2n1-c1ccccc1`, the Potency is > 20 µM. The figure for `COc1ccc(Oc2ncc3nc(-c4ccc(OC)cc4)c(=O)n(C4CC4)c3n2)cc1` is > 20 µM; for `CC(=O)N1CCC2(CC1)CN(Cc1ccccc1)C2` it is > 20 µM; for `NC(=O)c1ccccc1-c1nc(-n2ccnc2)c2ccccc2n1` it is > 20 µM. The figure for `Cc1noc(C)c1-c1nccc(Nc2ccc(F)cc2)n1` is > 20 µM; for `CC(=O)N1CCC2(CCN(Cc3ccc(C#N)cc3)CC2)CC1` it is > 20 µM. The figure for `CCNc1ncc2nc(C)c(=O)n(Cc3ccc(F)cc3)c2n1` is > 20 µM. In the case of `COc1ccccc1CN1CC[C@@]2(CCCN(S(=O)(=O)c3ccccc3)C2)C1`, the Potency is > 20 µM.

Take `N#Cc1cccc(NC(=O)N2CCCC3(CCN(C(=O)c4csnn4)CC3)C2)c1`: the Potency is > 20 µM. To `O=c1c(CCc2ccccc2)nc2cnc(Oc3ccccc3)nc2n1C1CC1` belongs > 20 µM; to `CN(C)C(=O)c1ccc(-c2ccc3ncnc(N(C)C)c3c2)cc1`, > 20 µM. To `COc1ccc(-c2nc3cnc(Nc4cccc(OC)c4)nc3n(C)c2=O)cc1` belongs > 20 µM; to `COc1ccc(NC(=O)N2CCCC3(CCN(C(=O)c4cccn4C)CC3)C2)cc1`, > 4 µM. As for `COc1cccc(-c2cncnc2NCCc2cnc[nH]2)c1`, the Potency is > 20 µM.

For the compound `O=c1c(-c2cccs2)nc2cnc(Oc3ccccc3)nc2n1Cc1cccs1`, the Potency is > 20 µM. The figure for `CC(=O)N1CCC2(CC1)CN(Cc1ccc(C#N)cc1)C2` is > 20 µM; for `O=C(Nc1cccc(F)c1)N1CCC2(CC1)CCN(C(=O)c1cc(C(F)(F)F)cc(C(F)(F)F)c1)CC2` it is > 20 µM; for `O=C(c1ccncc1)N1CCC[C@@]2(CCN(Cc3ccncc3)C2)C1` it is > 20 µM.

Regarding `FC(F)(F)c1ccccc1-c1cncnc1NCc1cccnc1`, the Potency was > 20 µM. The figure for `COc1ccc(C(=O)N2CCC3(CC2)CN(c2ncccn2)C3)cc1` is > 20 µM; for `COc1ncc2nc(-c3cn(C)c4ccccc34)c(=O)n(C)c2n1` it is > 20 µM; for `Cc1ccccc1-c1nc(N(C)Cc2ccco2)c2ccccc2n1` it is > 20 µM. The figure for `N#CCCn1c(=O)c(-c2ccccc2)nc2cnc(N3CCOCC3)nc21` is > 20 µM. As to `COC(=O)N1CCC[C@@]2(CCN(C(=O)Nc3cccc(F)c3)C2)C1`, the Potency is > 20 µM. To `CN1CCN(c2nc(-c3ccc4c(c3)OCO4)nc3ccccc23)CC1` belongs > 20 µM. The figure for `CN(C)c1nc(-c2ccc3c(c2)OCO3)nc2ccccc12` is > 20 µM; for `Cn1c(=O)c(-c2ccc(Cl)cc2)nc2cnc(Nc3ccccc3)nc21` it is > 20 µM; for `CC(C)NC(=O)N1CC2(CCN(S(=O)(=O)c3ccccc3)CC2)C1` it is > 20 µM. The figure for `COc1ccc(Oc2ncc3nc(-c4ccc(F)cc4)c(=O)n(C4CC4)c3n2)cc1` is > 20 µM; for `CN(Cc1ccco1)c1ncncc1-c1cccc(C#N)c1` it is > 20 µM; for `Cc1nc2cnc(Nc3ccccc3)nc2n(C[C@H]2CCCO2)c1=O` it is > 20 µM. As to `COc1ccccc1CN1CCCC2(CCN(S(=O)(=O)c3ccccc3)CC2)C1`, the Potency was > 20 µM. `COCCn1c(=O)c(C)nc2cnc(N3CCN(C)CC3)nc21`: the Potency is > 20 µM. The figure for `Cn1c(=O)c(-c2cccs2)nc2cnc(OCc3ccccc3)nc21` is > 20 µM; for `COc1cccc(Cn2c(=O)c(-c3ccc(Cl)cc3)nc3cnc(N4CCOCC4)nc32)c1` it is > 20 µM.
